Screening data: PubChem BioAssay, several laboratories
Sampled rows, rich in hits. Any-hit rate of the full collection: about 1.2%.
GC-B act: human GC-B receptor activators, primary screen, HEK293 GC-B cells, cGMP TR-FRET, EC30 CNP; Atrial natriuretic peptide receptor 2 (Homo sapiens), P20594; 0% at EC30 CNP, 100% saturating CNP; activation, % at 10 µM; 370,000 tested, 0.11% active;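 active means activation at 10 µM reaching about 35% in either raw or pattern-adjusted values, limit read from the data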
NOD2-RIPK2 inh: NOD2-RIPK2 binding disruptors in cells, primary screen, fluorescence, CHO cells, BLA complementation; Receptor-interacting serine/threonine-protein kinase 2 (Homo sapiens), O43353; CCF4 ratio; 360,000 tested, 0.38% active; inhibition, % at 4.98 µM; in the data active means inhibition above about 21%;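 further: 0% = vehicle only and 100% = reference blocker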
Neddylation inh: inhibitors of cullin neddylation, primary screen, biochemical, TR-FRET, uHTS, NAE and Ubc12 | inhibition, % at 25 µM | 360,000 tested, 0.58% active | AID 651699, 2012; in the data active means inhibition above about 36%
GC-A act: GC-A stimulated cGMP production enhancers – HEK293 GC-A cells, cGMP TR-FRET, EC30 ANP, primary screen | Atrial natriuretic peptide receptor 1 (Homo sapiens), P16066 | 0% at EC30 ANP, 100% saturating ANP | activation, % at 10 µM | 370,000 tested, 0.14% active | AID 1671463, 2021; in the data active means activation above about 40%
TLR4 MyD88 comp: inhibitors of TLR4-MyD88 association in cells, primary screen, cell-based, HeLa CL3-4, BLA complementation, FRET ratio; 200,000 tested, 0.18% active; HeLa CL3-4 TLR4/MyD88 BLA complementation; Toll-like receptor 4 (Homo sapiens) + Myeloid differentiation primary response protein …; inhibition, % at 8.4 µM; in the data active means inhibition above about 25%;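 further: 0% = vehicle and 100% = reference inhibitor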
Target sequence (O00206 whole entry, looked up): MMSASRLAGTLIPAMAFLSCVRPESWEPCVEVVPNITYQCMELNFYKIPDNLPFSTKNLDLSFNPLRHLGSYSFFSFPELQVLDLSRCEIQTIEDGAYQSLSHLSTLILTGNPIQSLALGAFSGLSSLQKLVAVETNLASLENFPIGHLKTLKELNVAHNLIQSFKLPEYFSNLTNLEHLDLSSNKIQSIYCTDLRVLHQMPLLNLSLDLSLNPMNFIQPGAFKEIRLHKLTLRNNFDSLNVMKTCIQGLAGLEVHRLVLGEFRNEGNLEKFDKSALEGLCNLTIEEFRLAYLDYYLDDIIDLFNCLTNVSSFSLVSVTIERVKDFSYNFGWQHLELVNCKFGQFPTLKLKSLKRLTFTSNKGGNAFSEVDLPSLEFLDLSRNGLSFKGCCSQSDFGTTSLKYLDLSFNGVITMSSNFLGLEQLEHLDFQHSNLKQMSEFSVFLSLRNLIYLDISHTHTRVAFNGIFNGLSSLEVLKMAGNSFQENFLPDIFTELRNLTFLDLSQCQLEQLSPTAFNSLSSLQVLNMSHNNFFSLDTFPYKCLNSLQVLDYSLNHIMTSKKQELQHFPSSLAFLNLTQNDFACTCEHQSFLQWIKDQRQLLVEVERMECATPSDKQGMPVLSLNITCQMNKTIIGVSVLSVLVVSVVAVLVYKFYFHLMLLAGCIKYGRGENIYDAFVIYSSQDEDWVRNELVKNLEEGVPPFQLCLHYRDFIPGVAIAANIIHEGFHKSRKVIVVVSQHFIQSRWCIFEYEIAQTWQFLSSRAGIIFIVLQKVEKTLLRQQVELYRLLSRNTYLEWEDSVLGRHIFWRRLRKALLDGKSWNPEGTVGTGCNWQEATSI
Target sequence (Q99836 whole entry, looked up): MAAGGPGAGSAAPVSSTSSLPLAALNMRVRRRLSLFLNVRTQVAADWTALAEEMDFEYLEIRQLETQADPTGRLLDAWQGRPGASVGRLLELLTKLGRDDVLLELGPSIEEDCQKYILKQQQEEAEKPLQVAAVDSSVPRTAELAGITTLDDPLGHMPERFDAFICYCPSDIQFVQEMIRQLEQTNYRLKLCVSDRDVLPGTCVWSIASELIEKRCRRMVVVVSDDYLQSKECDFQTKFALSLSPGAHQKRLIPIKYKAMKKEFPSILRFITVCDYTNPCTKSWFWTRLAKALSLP
TLR9-MyD88 block: inhibitors of TLR9-MyD88 association in cells, primary screen, cell-based, CHO, BLA complementation, fluorescence; AID 504734, 2011; Toll-like receptor 9 (Homo sapiens) + Myeloid differentiation primary response protein …; CCF4 FRET ratio; inhibition, % at 4.98 µM; 340,000 tested, 0.21% active;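 active means inhibition above the mean over all tested compounds plus 3 SD, cut at about 21% in these data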;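 further: 0% = DMSO only wells and 100% = clavulanate BLA inhibitor control wells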
NOD2-RIPK2 conf: NOD2-RIPK2 binding disruptors, retest, confirmation, fluorescence, CHO cells, BLA complementation, triplicate; CCF4 FRET; inhibition, % at 4.98 µM; 1,200 tested, 70% active; shares compounds with NOD2-RIPK2 inh;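 active means mean inhibition across replicates above a set limit taken from the earlier primary screen, cut at about 21% in these data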;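 further: 0% = DMSO-only wells and the high end = clavulanate BLA-blocked wells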
BLA counter: NOD2-RIPK2 counterscreen BLA reporter activity. 1,200 tested, 57% active. CHO BLA reporter, CCF4 FRET ratio. shares compounds with NOD2-RIPK2 inh. inhibition, % at 4.98 µM;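 active means mean inhibition above the low-control mean inhibition plus three low-control SD, cut at about 11% in these data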;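 further: 0% = DMSO only wells and 100% = clavulanate high control wells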
An asterisk follows results filed as active; x = no result given.

SMILES	GC-B act	NOD2-RIPK2 inh	Neddylation inh	GC-A act	TLR4 MyD88 comp	TLR9-MyD88 block	NOD2-RIPK2 conf	BLA counter
Nc1c(C(=O)Nc2ccccc2)sc2nc3c(c(-c4ccco4)c12)CCC3	-3	12	-11	7	8	5	x	x
C[C@@H]1ON(C)[C@H]2C[C@H]3c4cc(-c5ccccc5)ccc4CCN3C[C@@H]12	-4	x	x	3	x	x	x	x
COCCn1c(=O)[nH]c(=O)c2c1nc(-c1ccc(-c3ccc(Cl)cc3[N+](=O)[O-])o1)n2Cc1ccccc1	2	1	30	20	-8	-5	x	x
CC(C)(C)CC(C)(C)NC(=S)Nc1ccc2nc(-c3ccccn3)c(-c3ccccn3)nc2c1	-1	32*	x	12	19	8	9	8
CCCCCC[C@@H](CCCc1ccccc1OC)CN(CCCC)S(C)(=O)=O	8	x	x	2	x	x	x	x
O=C(COC(=O)c1ccccc1C(=O)c1ccc(Cl)c([N+](=O)[O-])c1)NC1CC1	-9	49*	-10	-28	18	14	56*	9
CS(=O)(=O)c1ccc(S(=O)CC(=O)OCc2ccccc2)c([N+](=O)[O-])c1 (configuration not stated)	5	25*	-10	12	16	12	56*	25*
CCS(=O)(=O)c1nc(S(=O)(=O)c2ccc(C)cc2)c(NCCCN2CCCC2=O)s1	0	-12	-7	-2	x	-1	x	x
CN(C)N1C(=O)C2C3C=CC(O3)C2C1=O (configuration not stated)	0	6	-1	0	x	-2	x	x
Nc1ccc2nc3c(=O)n(CCc4ccccc4)c(=O)[nH]c3nc2c1	-4	38*	-99	15	x	x	36*	35*
COc1ccc(OCCN2C(=O)c3ccccc3C2=O)cc1	-1	3	0	-2	1	1	x	x
Cc1ccc2ccc(C(Nc3ccccc3)c3ccccc3)c(O)c2n1 (configuration not stated)	-8	5	10	1	x	x	x	x
CN(CCO)c1ccc2c(c1)Oc1ccccc1CN(Cc1cn(Cc3ccc(F)cc3)nn1)S2(=O)=O	1	x	x	0	x	x	x	x
O=c1ccc2ccccc2c2ccccc12	2	43*	-6	-3	x	x	41*	-3
CCOC(=O)C1(Cc2ccccc2)CCN(Cc2ccccc2[N+](=O)[O-])CC1	7	x	x	0	x	x	x	x
CN1C(=O)C(=O)N2C(=C[C@]3(c4c[nH]c5ccccc45)c4ccccc4N[C@H]23)C1=O	-10	x	x	-5	x	x	x	x
CCCN(CC1CC1)c1c2c(nc3ncnn13)CCCC2	-2	x	x	2	x	x	x	x
CCOc1ccccc1C=NNC(=O)C(=O)NN=Cc1ccccc1OCC	-1	24*	-3	-2	x	-5	-10	-9
Nc1ncnc(Nc2c(F)cccc2F)n1	4	8	-2	3	x	3	x	x
Cc1c(C(=O)N2CCCC2)oc2c1-c1[nH]ncc1CC2	-2	21*	12	3	-9	0	4	0
O=C(NC1CCCCC1)C(c1ccccc1F)n1c(=O)c(-c2ccco2)nc2ccccc21 (configuration not stated)	-23	-2	31	-10	x	x	x	x
Oc1c(Cl)cc(Cl)cc1C=Nc1ccccc1N1CCCC1	x	x	x	x	4	x	x	x
O=C(NC(=S)Nc1sc2c(c1C(=O)O)CCCC2)c1ccccc1	-6	35*	-39	-2	x	-1	1	-7
COc1ccc2[nH]cc(/C=C/C(=O)c3ccccc3)c2c1	-8	27*	-1	0	x	12	21*	32*
CCCCCCC/C=C(\C)[C@@H](O)[C@@H](C)C(=O)N1CCC[C@@H]1C(=O)O[C@H](C(=O)O[C@@H](C)C(=O)O)[C@@H](C)CC	0	x	x	1	x	x	x	x
SMILES	GC-B act	NOD2-RIPK2 inh	Neddylation inh	GC-A act	TLR4 MyD88 comp	TLR9-MyD88 block	NOD2-RIPK2 conf	BLA counter
COCCNC(=S)N/N=C/c1ccc(-c2ccc([N+](=O)[O-])cc2)o1	-2	31*	-26	2	x	14	44*	47*
Nc1c(C(=O)Nc2ccc(Br)cc2)sc2nc(-c3ccco3)ccc12	-1	26*	x	7	23	36*	67*	66*
NS(=O)(=O)c1ccc(NS(=O)(=O)c2ccc(NC(=O)c3ccc(-c4ccccc4)cc3)cc2)cc1	-3	24*	3	-7	-7	3	23*	28*
O=C(CCc1ccccc1)N[C@H]1[C@H](O)CCC[C@]12C(=O)N(Cc1ccccc1)c1ccccc12	-15	x	x	-11	x	x	x	x
O=C(Nc1ccc2ccccc2c1)C(c1ccccc1F)n1c(=O)c(-c2cc3ccccc3[nH]2)nc2ccccc21 (configuration not stated)	4	45*	x	3	x	x	42*	67*
CC(=O)Oc1ccc(-c2cc3ccccc3oc2=O)cc1	1	3	20	8	x	-13	x	x
C=CS(=O)(=O)c1ccc(Oc2ccc(S(=O)(=O)C=C)cc2)cc1	0	36*	3	-1	23	15	51*	17*
COc1cc2c(cc1O)C(Cc1ccc(O)cc1)[N+](C)([O-])CC2 (configuration not stated)	0	-1	2	0	x	-11	x	x
COCCN1Cc2cc(C(=O)OC)c3c(c2C1=O)c1cc(OC)ccc1n3S(=O)(=O)c1ccc(F)cc1	-2	x	x	-1	x	x	x	x
CCOC(=O)/C=C/S(=O)(=O)c1ccc(NC(C)=O)cc1	-1	22*	7	13	11	23*	54*	21*
